Screens as filed in PubChem.
Furin inh: human furin inhibitors, primary screen, biochemical, fluorescence intensity | P09958 | purified furin, fluorogenic substrate cleavage | inhibition, % at 20 µM or 30 µM | 220,000 compounds, 0.061% hits | AID 463115, 2010; in the data active = inhibition above about 25%
HSV augment: enhancers of HSV replication in host cells, fold increase, host cell viability; HSV replication augmentation in cells; maximum fold increase; 220,000 compounds, 0.005% hits; AID 1956, 2009; in the data active = maximum fold increase above about 1.5; tested in PC3 cells
PGE2 EP2 inh: human EP2 receptor antagonists, primary screen, TR-FRET cAMP, C6 glioma cells; C6 glioma cells expressing human EP2; cells stimulated with saturating PGE2; Prostaglandin E2 receptor EP2 subtype (Homo sapiens), P43116; 260,000 compounds, 0.52% hits; inhibition, % at 25 µM; AID 1422, 2008;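 active = percent inhibition above 40 after rounding to a whole number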;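 note: rat C6 glioma host cells with rolipram phosphodiesterase inhibitor present; the protocol text gives 20 µM as final concentration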
Target sequence (P43116 whole entry, looked up): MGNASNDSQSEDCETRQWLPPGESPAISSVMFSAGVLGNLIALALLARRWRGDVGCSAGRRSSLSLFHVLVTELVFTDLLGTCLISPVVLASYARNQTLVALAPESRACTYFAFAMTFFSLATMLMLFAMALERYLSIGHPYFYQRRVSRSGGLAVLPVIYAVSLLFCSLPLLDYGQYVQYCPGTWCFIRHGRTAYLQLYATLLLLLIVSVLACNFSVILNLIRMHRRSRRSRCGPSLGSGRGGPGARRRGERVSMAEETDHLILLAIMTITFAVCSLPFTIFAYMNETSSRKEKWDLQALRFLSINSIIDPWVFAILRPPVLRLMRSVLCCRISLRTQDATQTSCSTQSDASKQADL
p47phox inh: p47phox/p22phox peptide binding inhibitors, primary screen, biochemical, uHTS, NADPH oxidase regulatory subunit | inhibition, % at 24.7 µM | 220,000 compounds, 0.53% hits | fluorescence polarization, 2 h;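 active = inhibition above about 30%, limit read from the data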;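 note: 0% = p47phox with labelled peptide and 100% = labelled peptide alone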
Wee1 degr inh: Wee1 degradation inhibitors, primary screen, cell-based, HeLa, Wee1K328M-luciferase, luminescence; HeLa Luc-Wee1K328M stability; 100% = proteasome inhibitor MG132 effect; reporter increase, % at 5 µM; Wee1-like protein kinase (Homo sapiens), P30291; 220,000 compounds, 1.2% hits; AID 1321, 2008;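 active = activation above the mean of all tested compounds plus 3 SD, set per screening run, cut at about 8.8% in these data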;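 note: cells exposed to compound for 20 h before luminescence read; 0% = DMSO alone and 100% = MG132 at 30 µM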
EP2 mod: EP2 receptor modulators, cAMP readout, primary screen, cell-based, HTRF cAMP, PGE2 stimulation; 260,000 compounds, 0.83% hits; Prostaglandin E2 receptor EP2 subtype (Homo sapiens), P43116; EP2-expressing cells, cAMP HTRF FRET, PGE2 co-stimulation; induction, % at 25 µM;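 active = compounds whose cAMP rise, as percent of the full-agonist control response, exceeds 60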;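 note: rat C6 glioma line stably carrying human EP2 under a CMV promoter; the protocol text gives 20 µM as final concentration; 100% = response of wells given 1 µM PGE2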
Starred values were filed as active, the others as inactive; i = inactive; nt = no result given; + = active, no number; ! = not confirmed by another sample. A selection: hits, their analogues and other compounds. The true share with any hit is near 2.8%.

SMILES	Furin inh	HSV augment	PGE2 EP2 inh	p47phox inh	Wee1 degr inh	EP2 mod
COc1ccc(-c2nnc(SCC(=O)Nc3ccc4c(c3)OCCO4)n2C)cc1	nt	nt	9.1	nt	nt	-41.1
COCCn1nnnc1C(C(C)C)N(Cc1ccc(C)cc1)Cc1cc2c(C)cc(C)cc2[nH]c1=O (centres undefined)	nt	nt	4.5	nt	nt	22.6
Cc1ccc(C(=O)c2c(C)oc3c2C(=O)C(=O)c2ccccc2-3)cc1	5.5	i	55.5*	-0.4	-1.8	-47.7
O=C(O)C1CC=CCC1C(=O)NCc1cn2ccccc2n1 (centres undefined)	-7.7	i	7.9	-4.2	1.4	24.4
O=C1OC(c2ccccc2)=N/C1=C\c1ccc(Br)o1	nt	nt	14.4	nt	nt	-27.2
Cc1sc2nc(SCC(=O)NCc3ccco3)n(C)c(=O)c2c1C	-12.4	i	1.8	-23.6	0.3	-21.2
CN1CCN(C(=S)c2ccc(-c3cccc([N+](=O)[O-])c3)o2)CC1	1.7	i	8.2	-5.9	10.3*	-29.2
CCC(C)NC(=O)CN1C(=O)C(CC)Sc2ccccc21 (centres undefined)	-28.6	i	8.0	-2.0	2.7	31.8
N#CCCn1cc(C#N)c(-c2ccccc2)n1	nt	nt	6.0	nt	nt	-21.0
Nc1ccccc1C(=O)N1CCCCC1	nt	nt	11.6	nt	nt	0.4
Cc1cc(C(=O)CN2C(=O)NC3(CCCCC3)C2=O)c(C)n1Cc1ccc2c(c1)OCO2	-28.4	i	5.3	-11.9	9.2*	3.8
CN=c1scc(-c2c[nH]c3ccccc23)n1C	-26.4	i	2.0	-0.5	11.6*	-36.9
O=C(Nc1ccccc1O)c1c(O)c2c([nH]c1=O)CCCC2	-14.4	i	64.0*!	-6.9	-0.5	-134.8
N=C1[C@H](O)[C@]2(I)c3ccccc3N3C(=N)[C@H](O)[C@@H]4c5ccccc5N1[C@@H]4[C@@H]32	nt	nt	68.0*	nt	nt	7.3
COCCn1c(SCC#N)nnc1-c1ccccc1O	-28.6	i	4.2	-6.1	-0.2	18.0
Cc1cccc(/C(N)=N/OC(=O)COc2ccccc2Cl)c1	-0.8	nt	8.3	-3.5	12.5*	3.7
Clc1nssc1=Nc1ccccc1	-31.9	i	7.3	6.6	-0.7	-92.6
CC(=O)/C(=C\N(C)C)Sc1ccc(Cl)cc1	-22.2	i	6.3	-2.6	9.1*	7.4
OCC#CCSc1nnc(-c2ccc(Br)cc2)o1	-26.9	i	7.3	-3.4	-0.8	36.8
COc1ccc(C2(O)CCN(CC(=O)NC3CCCCC3C)CC2)cc1 (centres undefined)	nt	nt	12.5	nt	nt	-2.6
CC(NC(=O)c1ccco1)c1nc(-c2ccncc2)n[nH]1 (centres undefined)	nt	nt	5.7	nt	nt	-5.8
Cc1cc(C)c2[nH]c(=O)c(CN(CCCO)C(=S)Nc3ccc(F)cc3)cc2c1	nt	nt	15.3	nt	nt	-64.9
Cc1ccc(C(=O)N/N=C\c2ccccn2)cn1	-9.9	i	0.0	9.2	10.7*	-9.1
Cn1ccc(-c2ccccc2)n1	-12.4	i	4.5	-0.5	-2.3	3.6
Cc1nnc(NC(=O)c2nn(CC(C)C)c(=O)c3ccccc23)s1	-28.3	i	6.5	2.2	10.4*	17.9
SMILES	Furin inh	HSV augment	PGE2 EP2 inh	p47phox inh	Wee1 degr inh	EP2 mod
COc1ccc(-c2csc(-c3ccc(C(=O)O)cc3)n2)cc1	-13.6	i	8.6	0.0	10.0*	26.7
Oc1cccc(Nc2nc(N3CCOCC3)nc(N3CCOCC3)n2)c1	nt	nt	10.1	nt	nt	-34.1
CCOC(=O)c1cc2sccc2n1Cc1cccc(F)c1	nt	nt	9.4	nt	nt	85.4*
O=C(NCCc1ccccc1)c1ccncc1	-14.7	i	15.2	-7.5	10.7*	25.3
Clc1ccc(CN=C2Nc3ccccc3CS2)cc1	-18.3	i	5.3	-16.5	8.8*	10.5
C/C(=N\NC(=O)c1cccnc1)c1ccc(C)c([N+](=O)[O-])c1	-19.7	i	8.1	2.3	1.9	-22.3
O=C(O)c1ccc(C(=O)O)c(C(=O)O)c1.[NH-][C@@H]1CCCC[C@H]1[NH-].[Pt]	nt	nt	37.2	nt	nt	10.3
CCCN(CCC)S(=O)(=O)c1ccc(Cl)c([N+](=O)[O-])c1	-16.3	i	14.1	-0.8	1.6	-13.8
Cc1cc(S(=O)(=O)Nc2ccncc2)c(Cl)cc1Cl	nt	nt	3.3	nt	nt	-38.2
CN(C)c1ccc(NC(=O)CSc2nc(N)c(C(=O)Nc3ccc(N(C)C)cc3)s2)cc1	-10.4	i	41.2*	-2.0	2.0	-43.2
CCNCc1cc(Cl)cc(OC)c1OC(C)C	-30.0	i	6.4	0.8	9.2*	-12.9
Cc1nc2ccc(NC(=O)c3cc([N+](=O)[O-])cc([N+](=O)[O-])c3Cl)cc2s1	-11.2	i	121.2*	10.7	-0.9	-2.1
O=C1ON=C(c2ccc(Cl)cc2)/C1=C/c1ccc(O)cc1	-19.4	i	53.0*	-3.5	-0.5	-65.2
CCCNS(=O)(=O)c1ccc(OC)c(Cl)c1Cl	3.9	i	6.2	30.4*	-1.2	13.7
CSc1ccc2c(c1)N(CCC1CCCCN1C)c1ccccc1S2 (centres undefined)	-13.3	i	13.4	-8.0	-1.7	-19.1
CCOC(=O)C1=C(C)NC(=O)N[C@@H]1c1coc2cc(C)cc(C)c2c1=O	nt	nt	52.6*	nt	nt	8.3
COc1cc2c(C(=O)OCCN(C)C)c(CSc3ccccc3)n(C)c2cc1Br	-2.8	i	13.1	7.3	10.4*	5.2
Cc1cc(=S)c2cc(Br)ccc2[nH]1	nt	nt	21.4	nt	nt	66.2*
CC1CCN(CCCCOc2ccccc2-c2ccccc2)CC1	-12.8	i	2.2	1.2	1.2	-31.8
O=C(NCC1CCCO1)Nc1cccc(Cl)c1 (centres undefined)	-42.6	i	13.0	-5.1	-0.5	-7.0
CCOC(=O)c1c(-c2ccc(OC)c(OC)c2)csc1NC(=O)C(C)C	nt	nt	6.4	nt	nt	12.2
Cc1cccc(C2(O)CCN(CC(O)c3ccc(NC(=O)C4CC4)cc3)CC2)c1 (centres undefined)	nt	nt	4.8	nt	nt	-29.8
CC1(C)CC(=O)C(/C=N/c2ccccn2)=C(O)C1	50.8*	i	9.4	-3.7	0.2	16.3
CCC(=O)Nc1ccc2ccccc2c1	-22.4	i	6.0	-11.3	-1.3	-30.6
CC(C)N1CC2=C(OC(N)=C(C#N)C2c2cccnc2)/C(=C/c2cccnc2)C1 (centres undefined)	-7.1	i	2.2	77.1*	1.8	20.8
Nc1nc(-c2cccc([N+](=O)[O-])c2)cc(-c2cc(-c3cccc([N+](=O)[O-])c3)nc(N)n2)n1	nt	nt	43.8*	nt	nt	7.6
